# Laboratory results published in PubChem BioAssay AID662 (National Center for Advancing Translational Sciences (NCATS), 2007).
# Hit rate of the full screen: of about 71,000 compounds, about 1,800 (2.5%) were called active. Inconclusive results (about 26%) are left out. The entries come from a sample that favours actives as a whole. Values without a mark were called inactive. The call rests on the fitted dose curve; in most records, active means well fitted activation curve with a large enough effect in the signal ratio, with a control signal flat (not every such curve was filed as active); inconclusive means small, poorly fitted or top-dose-only effect, or effect the other way, or a change in a side signal; inactive means flat fitted curve, though single readings scatter; the % refers to the signal ratio.
# Experiment: Cell signaling CRE-BLA (Fsk stim); on activity change, negative = inhibition: % of control where 0% means no effect
# Conditions: CHO CRE-bla reporter (cAMP response element driving beta-lactamase), forskolin EC10, beta-lactamase ratio; series mostly up to 38.2 µM; activity change, negative = inhibition: at the top concentration
# Source text: NIH Molecular Libraries Screening Centers Network [MLSCN]
# NIH Chemical Genomics Center [NCGC]
# Assay Provider: Marshall W. Nirenberg, U.S. National heart lung & blood institute
# Memories persist for different lengths of time, from seconds or minutes to a lifetime. There are two kinds of memory: short-term memory (STM) and long-term memory (LTM). STM lasts for minutes to hours, which maybe mediated by modifications of molecules involved in synaptic functions. LTM lasts for days or longer, and may be due to the formation of new synapses or restructuring of existing synapses. LTM, but not STM, requires gene transcription and synthesis of proteins. CREB (cyclic-AMP Responsive Element Binding Protein) is one of the candidates plays an important role for enhancement of some types of LTM. CREB, a family of transcription factors, regulates the transcription of genes containing cAMP Responsive Elements (CRE). CRE is a nucleotide sequence often found in the promoter regions of genes that are binding sites for CREB.
# Using a beta-lactamase reporter-gene under control of cAMP responsive element, a cell-based assay [CellSensor(TM) CRE-bla CHO developed by Invitrogen Corp.] was used to measure forskolin-induced signaling. Library compounds were measured for their ability to modulate positively or negatively the action of EC10 NKH 477, a water soluble forskolin, on reporter gene activity. Compounds were screened in a titration series in 1536-well format. Positive and negative modulators were identified based on the AC50 values derived from the screening data.
# NCGC Assay Protocol Summary
# 2000 cells/5uL in Opti-MEM medium containing 0.5% dialyzed FBS, 0.1 mM NEAA, 1 mM sodium pyruvate and 10 mM HEPES was dispensed into 1536-well plates and cells were cultured at 37 degrees Celsius overnight. […] And then the plates were incubated at 37 degrees Celsius for 3 hours. 1 uL of CCF4-dye mixture was added to each well. After incubated at room temperature for 2 hours the plates were measured on an EnVision plate reader at Excitation 405nm, Emission1=460nm and Emission 2=530nm. The %Activity was determined from the ratio of 460nm/530nm.
# Keywords: NIH Roadmap, MLSCN, MLSMR, qHTS, NCGC, CRE, beta-lactamase reporter-gene assay.
# Potency means the concentration at half of the fitted maximal effect.
SMILES,"activity change, negative = inhibition",Potency
CCn1c(=N)c(S(=O)(=O)c2ccc(F)cc2)cc2c(=O)n3ccccc3nc21,–,2 µM (active)
CC1CCc2sc3nc(N4CCN(CCO)CC4)n4ncnc4c3c2C1 (stereo unspecified),–,5.01 µM (active)
COc1ccc(C(=O)n2nc(-c3ccc(Cl)cc3)nc2N)cc1OC,–,2 µM (active)
O=C(CCSc1ccccc1)NCCSc1ccccn1,1.51%,–
COC(=O)[C@@]1(Cc2ccc(OC)cc2)[C@H]2c3cc(C(=O)N4CCCC4)n(Cc4ccc(C(F)(F)F)nc4)c3C[C@H]2CN1C(=O)c1ccccc1,-23.5%,–
O=C(Nc1ccccc1N1CCN(c2ccccc2)CC1)c1cccc(F)c1,17.9%,–
Cc1cc(NC(=O)Cn2nc(C(F)(F)F)c3c2CCCC3)no1,-5.04%,–
O=c1c2ccccc2nc(CSc2nnnn2-c2ccccc2)n1-c1ccccc1,-0.982%,–
CCOC(=O)NCc1ccc2c(c1)OCO2,-2.53%,–
CC(C)C[C@@H](CC(=O)N[C@@H](CCC(=O)O)CC(=O)O)NC(=O)[C@@H]1CCCC[C@H]1NC(=O)C[C@@H](NC(=O)C[C@H](Cc1c[nH]c2ccccc12)NC(=O)[C@@H]1CCCC[C@H]1N)C(C)C,-15.3%,–
C=CCn1c(CC(=O)Nc2cccc(OC)c2)nnc1SCC(=O)NC1CCCCC1,-2.75%,–
CC(=O)N1[C@H](C)C=C[C@]1(Cc1ccccc1)C(=O)NCc1ccccn1,-6.46%,–
CC(=O)c1cccc(NC(=O)c2ccncc2)c1,-3.63%,–
Oc1c(C(c2cccs2)N2CCN(c3ccc(F)cc3)CC2)sc2ncnn12 (stereo unspecified),10.8%,–
CCCCn1c(CCCNC(=O)CC)nc2ccccc21,-6.76%,–
COc1ccc(C2C(C#N)=C(N)Oc3n[nH]c(C)c32)cc1CN1CCN(c2ccc(F)cc2)CC1 (stereo unspecified),-10.6%,–
COC(=O)[C@H]1C[C@@H]1[C@H](NC(=O)Oc1ccc(F)cc1)c1ccccc1,1.37%,–
O=C(Cl)c1ccc([N+](=O)[O-])cc1,-11.7%,–
CC(=O)Nc1ccc(S(=O)(=O)N2CCSCC2)cc1,-0.365%,–
NS(=O)(=O)c1ccc(NS(=O)(=O)/C=C/c2ccccc2)cc1,-1.2%,–
COC(=O)[C@@]1(Cc2ccccc2)[C@H]2c3cc(C(=O)N(C)C)n(CCSCCO)c3C[C@H]2CN1C(=O)c1ccccc1,-10.9%,–
CCCCCCOC(=O)NCC(O)c1ccccc1 (stereo unspecified),0.923%,–

SMILES,"activity change, negative = inhibition",Potency
COc1ccc(-c2nn3c(-c4ccccc4)nnc3s2)cc1OC,–,3.16 µM (active)
CSc1ccc(-c2c(C#N)c(N)nc3c2c(C)nn3-c2ccccc2)cc1,–,10 µM (active)
NC(=O)c1ccccc1NC(=O)c1ccccc1F,5.08%,–
Cc1nnc2sc(-c3ccco3)nn12,4.72%,–
COc1ccc(Oc2ncc3nc(C)c(=O)n(-c4ccccc4)c3n2)cc1,3.91%,–
O=C(C(Cc1ccccc1)n1cccc1)N1CCN(C2CCCCC2)CC1 (stereo unspecified),-11.6%,–
COc1cc(-c2nc(-c3ccncc3)no2)cc(OC)c1OC,28%,–
CCn1cc(C(=O)NCc2ccc3c(c2)OCO3)c2cc(OC)c(OC)cc2c1=O,–,2 µM (active)
COc1cccc(Nc2ncc3ncc(=O)n(C4CC4)c3n2)c1,5.13%,–
CCNc1ncc2ncc(=O)n(Cc3cccc(OC)c3)c2n1,-14.8%,–
COc1ccc(CNc2ncncc2-c2ccccc2OC)c(OC)c1,11.5%,–
CCNc1nc(NCC)nc(N(C)n2cnnc2)n1,20.1%,–
CCCCNC(=O)CSc1nccn1Cc1ccccc1,-2.35%,–
CC(C)CC1(C(=O)NCc2ccccn2)C=CCN1C(=O)c1ccccc1 (stereo unspecified),0.31%,–
CCOc1ccccc1N(CC(=O)Nc1ccccc1C(=O)OC)S(C)(=O)=O,12.2% [at 7.6 µM],–
CCc1c(O)nc(SCC(=O)N2CCCCC2)n(-c2ccccc2C)c1=O,3.32%,–
CCOC(=O)c1c(-n2cnnn2)sc(C)c1C,12.6%,–
Cc1ccc2oc(=O)ccc2c1,-1.67%,–
CCCCN(C)C(=O)c1ccc2c(c1)N(CC)C(=O)c1ccccc1S2(=O)=O,1.07%,–
CC(NC(=O)Nc1ccccc1)c1ccccc1 (stereo unspecified),-3.64%,–
CCOC(=O)c1cc(-c2nnc(-c3cc(OC)c(OC)c(OC)c3)o2)c(C)nc1C,13.5%,–
C[C@]1(C(=O)NCCc2c[nH]c3ccccc23)C=C[C@@H](Cc2ccccc2)N1C(=O)c1ccccc1,-22%,–

SMILES,"activity change, negative = inhibition",Potency
O=C(O)c1c(Br)c(Br)c(Br)c(Br)c1C1c2ccc(O)cc2Oc2cc(O)ccc21,4.42% [at 7.6 µM],–
CS(=O)(=O)N(CC(=O)N1CCN(Cc2ccc3c(c2)OCO3)CC1)c1ccc2c(c1)OCO2,-2.17%,–
CC(C)(C)OC(=O)c1c(N)n(CCCN2CCCC2=O)c2nc3ccccc3nc12,–,10 µM (active)
CC1CCCC(N2CCN(C(=O)c3ccc(F)cc3)CC2)C1 (stereo unspecified),0.17%,–
O=C1c2ccccc2-c2ncnc3c(N4CCOCC4)cc(N4CCOCC4)c1c23,–,2.51 µM (active)
CSc1nnc(CNC(=O)c2ccccc2)n1-c1ccc(F)cc1,-5.77%,–
COc1ccccc1-n1c(CNC(=O)c2ccccc2)nnc1SCC(=O)Nc1nnc(C)s1,-0.00921%,–
CCOC(=O)C(CCOc1cccc(CC)c1)C(=O)OCC,-0.602%,–
COc1cc(OC)c(NC(=O)c2ccc(Br)o2)cc1Cl,19.3% [at 7.6 µM],–
CC(=O)Nc1cccc(Oc2cc(C#N)c(C#N)cc2N2CCOCC2)c1,–,5.01 µM (active)
Cc1ccc(Br)cc1,-7.98%,–
COc1ccc(O)c(C=Nc2cc(C)on2)c1,-1.66%,–
COc1ccc(CCN=C2SCC(=O)N2C)cc1OC,9.19%,–
OC(CCl)CCl,1.13%,–
COC(=O)[C@@]1(Cc2ccc(F)cc2)[C@H]2c3cc(C(=O)N4CCCC4)n(Cc4ccc(OC(F)(F)F)cc4)c3C[C@H]2CN1C(=O)c1ccccc1,-8.28%,–
CCc1nc(Nc2ccc3nccnc3c2)c2oc3ccccc3c2n1,–,0.794 µM (active)
COc1ccc(CNc2ncnc3ccc(-c4cccnc4)cc23)c(OC)c1,–,1 µM (active)
COc1ccccc1NC(=O)CSc1nc2sc(C)c(C)c2c(=O)n1Cc1ccco1,–,3.98 µM (active)
COC(=O)C1(Cc2ccccc2)C=C2C(=C(C)C(=O)C2C)CN1 (stereo unspecified),-7.33%,–
CCOC(=O)N1CCN(C(=O)C2CCN(c3ncnc4c3sc3cccc(F)c34)CC2)CC1,5.74%,–
CCn1cc(C(=O)N2CCN(Cc3ccc4c(c3)OCO4)CC2)c2cc(OC)c(OC)cc2c1=O,–,7.94 µM (active)
CCc1cccc(C)c1NC(=O)CSc1nnc(-c2ccco2)n1N,-6.03%,–

SMILES,"activity change, negative = inhibition",Potency
CCCC[C@@H]1C[C@H]1C(NC(=O)c1ccc(-c2ccccc2)cc1)c1ccc(-c2ccccc2)cc1 (stereo partly specified),2.34%,–
COc1ccc(-c2csc(N3CCN(Cc4ccc5c(c4)OCO5)CC3)n2)cc1,-10.5%,–
CNC(=O)C1(C)C=CC2(CCCCC2)N1C(C)=O (stereo unspecified),-8.81%,–
O=C(O)CN(Cc1ccco1)S(=O)(=O)c1ccccc1,2.24%,–
CCOc1ccccc1Nc1nnc(SCC(=O)Nc2cc(C)on2)s1,-11.6%,–
COC(=O)c1ccc(CSc2ccccc2C)o1,-26.7%,–
COc1ccccc1C(=O)n1nc(-c2ccccc2)nc1N,-11%,–
CCOCC(=O)Nc1sc2c(c1C(=O)OCC)CCCC2,–,10 µM (active)
CCOC(=O)c1sc(=S)n(-c2cccc(OC)c2)c1N,-1.32%,–
COC(=O)C1(C)C=CCN1C(=O)c1ccccc1 (stereo unspecified),-3.13%,–
Cc1nc(SCC(=O)Nc2cc(C)on2)c2c3c(sc2n1)CCCC3,–,2.51 µM (active)
COCC(C)N=CC1=C(O)CC(C)(C)CC1=O (stereo unspecified),4.27%,–
CCn1c(SCC(=O)Nc2cc(C)c(Cl)cc2OC)nnc1-c1ccco1,–,12.6 µM (active)
CC(=O)NC(C)c1nc2ccccc2n1Cc1ccccc1F (stereo unspecified),-9.33%,–
CCCOC(=O)Nc1ccccc1C(N)=O,3.03%,–
COc1cccc2c(=O)n(CC(=O)N3CCCCCC3)ccc12,-7.62%,–
O=c1c(CCc2ccccc2)nc2cnc(N3CCNCC3)nc2n1Cc1cccs1,–,12.6 µM (active)
O=C(Nc1cccc(Cl)c1)OCc1ccccn1,29.5%,–
O=C(Cl)c1ccccc1[N+](=O)[O-],-8.49%,–
O=C(CN1CCN(C2CCCCC2)CC1)Nc1ccccc1N1CCCCC1,-15.5%,–
CCn1c(SCC(=O)Nc2cc(C)ccc2C)nnc1-c1cnccn1,–,3.16 µM (active)
CCC[C@@H]1C[C@@]1(CCC)[C@@H](NC(=O)c1ccccc1)c1ccc(C(=O)OC)cc1,5.13%,–

SMILES,"activity change, negative = inhibition",Potency
COC(=O)[C@@]1(C)C=C[C@@H](Cc2ccccc2)N1C(C)=O,-7.17%,–
O=C(CCCOc1ccccc1)Nc1cccc(C(=O)O)c1,-1.76%,–
CCCC(NS(=O)(=O)c1ccc(OC)cc1)C(=O)O (stereo unspecified),1.91%,–
N=c1c2c3c(sc2ncn1N)CCCCC3,-0.591%,–
CCCn1c(-c2ccc(F)cc2)nc2c(NC3CCN(Cc4ccccc4)C3)nc(C)nc21 (stereo unspecified),10.1%,–
Cc1ccccc1C(=O)O,-1.28%,–
COC(=O)c1sc(NC(=O)c2csc3c2CCCC3)nc1C,18.1%,–
O=P(O)(CN1CCCCC1)CN1CCCCC1,-2.2%,–
CCOc1ccc(Cn2c(SCCCCC#N)nc3c2c(=O)n(C)c(=O)n3C)cc1OCC,–,10 µM (active)
Cc1cc(C)nc(-n2nc(C)cc2NC(=O)c2ccc(Br)o2)n1,–,1.26 µM (active)
Nc1nc(SCCOc2ccccc2)n[nH]1,-4.62%,–
CCOc1cc2[nH]c(=S)n(CCCN3CCCC3=O)c(=O)c2cc1OCC,0.0831%,–
COc1ccc(OC)c(NC(=O)Cn2c(=O)oc3ccccc32)c1,3.37%,–
COc1ccccc1CCn1c(=O)c(-c2cn(C)c3ccccc23)nc2cncnc21,–,0.398 µM (active)
O=C(Nc1ccccc1N1CCCCC1)c1cccc(F)c1,–,12.6 µM (active)
CCOC(=O)c1ccc(-n2c(C)nc3c(cnn3-c3ccccc3C)c2=O)cc1,4.93%,–
COc1ccccc1N1CCN(C[C@@H]2CN3C(=O)N(C)c4ccccc4C3=N2)CC1,-8.31%,–
CCNC(=S)NCC,2.82%,–
